Our source for the growth values is PubChem BioAssay (NCI).

The panel holds about 83,000 compounds, 20% with a hit somewhere; the sample as a whole holds those more often.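 96-well plates, one dose, 48 hours. Percent growth reported; active if below 10.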 Values without a mark were called inactive. The source made the active and inactive calls.

Some test systems named below: DU-145 prostate; K-562 leukemia; MALME-3M melanoma; MDA-MB-231 breast; RXF 393 renal; SF-268 CNS; SF-295 CNS; SF-539 CNS; UACC-257 melanoma; M14 melanoma; HCT-15 colon; HT29 colon; SNB-75 CNS; SNB-19 CNS; U251 CNS; SK-MEL-5 melanoma; UACC-62 melanoma; LOX IMVI melanoma; SK-MEL-28 melanoma; PC-3 prostate.
Holding throughout (assay): NCI-60 one-dose screen, 48 h (100 = growth as untreated, 0 = no growth, -100 = all killed)
Common to all, as to settings: 10 µM unless noted

Turning to `COc1ccc(/C=C/c2nc3ccccc3c(=O)n2-c2ccc(C#Cc3ccc(C(C)(C)C)cc3)cc2C)c(OC)c1`, the growth with DU-145 prostate is 109%; in the assay with K-562 leukemia, 63.9%; in the assay with MALME-3M melanoma it was 94.8%; in the assay with MDA-MB-231 breast, 89.5%; in the assay with RXF 393 renal, 113%; with SF-268 CNS, 96.9%. For the same compound, the growth with SF-295 CNS is 101%; in the assay on SF-539 CNS it was 97.1%; with UACC-257 melanoma it was 72.8%; in the assay on M14 melanoma, 96.8%; with HCT-15 colon, 59.3%; in the assay on HT29 colon, 78%. The growth in the assay with SNB-75 CNS was 99.4%; in the assay with SNB-19 CNS, 105%; with U251 CNS, 75.3%; with SK-MEL-5 melanoma, 69.7%; with UACC-62 melanoma, 72.6%; with LOX IMVI melanoma, 80%. Further, the growth in the assay with SK-MEL-28 melanoma was 109%.

In the case of `COc1cc(OC)c2sc(-c3ccc(-n4cncc4-c4ccc(OC)c(N)c4)cc3)nc2c1`, the growth in the assay with DU-145 prostate is 93.5%; in the assay on K-562 leukemia, 54.7%; in the assay with MALME-3M melanoma it was 82.4%; with MDA-MB-231 breast, 75.5%; in the assay on RXF 393 renal, 75.4%; with SF-268 CNS, 87.3%. The growth in the assay on SF-295 CNS is 69.4%; with SF-539 CNS, 84.1%; in the assay on UACC-257 melanoma it was 94.3%; with M14 melanoma it was 79.9%; in the assay with HCT-15 colon it was 73.9%; in the assay with HT29 colon it was 74.3%. The growth with SNB-75 CNS was 81.8%; in the assay on SNB-19 CNS, 80.1%; in the assay with U251 CNS, 67.2%; in the assay with PC-3 prostate, 50.4%; with UACC-62 melanoma, 85.6%; in the assay with LOX IMVI melanoma, 90.2%. Moreover, in the assay with SK-MEL-28 melanoma, the growth is 104%.

As to `COc1ccc2nc(-c3ccc(-c4noc(-c5ccc(Cl)cc5)n4)cc3)[nH]c2c1`, the growth with DU-145 prostate is 48%; with K-562 leukemia it was 45.1%; in the assay with MALME-3M melanoma it was 37.1%; in the assay with MDA-MB-231 breast it was 75.6%; in the assay on RXF 393 renal it was 103%; with SF-268 CNS it was 63.4%. The growth was 87.5% in the assay with SF-295 CNS; 77.2% in the assay on SF-539 CNS; 74.5% with UACC-257 melanoma; 42.9% with M14 melanoma; 75.8% with HCT-15 colon; 82% with HT29 colon. The growth in the assay with SNB-75 CNS is 31.8%; with SNB-19 CNS, 95.6%; with U251 CNS, 78.2%; in the assay with SK-MEL-5 melanoma it was 78.8%; in the assay with UACC-62 melanoma, 58.3%; in the assay with LOX IMVI melanoma, 57.3%. Moreover, the growth with SK-MEL-28 melanoma is 79.7%.

For `NS(=O)(=O)c1ccc(CCn2c(SCC(=O)N/N=C/c3ccccc3O)nc3ccccc3c2=O)cc1`, the growth in the assay on DU-145 prostate was 42.7%; in the assay on K-562 leukemia it was 9.2% (active); in the assay on MALME-3M melanoma, 62.3%; in the assay with MDA-MB-231 breast, 63.4%; in the assay with RXF 393 renal it was 46.7%; in the assay on SF-268 CNS it was 55.8%. Also, the growth in the assay with SF-295 CNS is 39.7%; with SF-539 CNS, 25.6%; with UACC-257 melanoma it was 55.6%; in the assay on M14 melanoma, 41.5%; in the assay on HCT-15 colon, 59.9%; with HT29 colon, 10% (active). Further, the growth in the assay with SNB-75 CNS is 23.8%; in the assay with SNB-19 CNS, 49.1%; with U251 CNS it was 26.8%; in the assay on PC-3 prostate, 36.1%; in the assay on UACC-62 melanoma it was 48.8%; with LOX IMVI melanoma, 43.9%. Besides, the growth in the assay on SK-MEL-28 melanoma is 76.5%.

In the case of `O=[N+]([O-])c1ccc(N=Nc2c(NNc3ccc([N+](=O)[O-])cn3)cc(S(=O)(=O)O)c3ccccc23)nc1`, the growth in the assay with DU-145 prostate was 74.9%; with K-562 leukemia it was 94.3%; with MALME-3M melanoma, 129%; in the assay on MDA-MB-231 breast, 57%; in the assay with RXF 393 renal, 120%; in the assay with SF-268 CNS it was 63.9%. Besides, the growth is 114% in the assay on SF-295 CNS; 89.3% in the assay on SF-539 CNS; 101% in the assay on UACC-257 melanoma; 60.6% in the assay on M14 melanoma; 68.7% in the assay on HCT-15 colon; 40.8% with HT29 colon. Moreover, the growth in the assay with SNB-75 CNS was 91.9%; in the assay on SNB-19 CNS, 95.6%; with U251 CNS, 68.7%; in the assay with PC-3 prostate it was 67.7%; in the assay with UACC-62 melanoma it was 86.4%; in the assay with LOX IMVI melanoma it was 57.9%. Also, the growth in the assay with SK-MEL-28 melanoma is 104%.

For the compound `CCCCCCCCCCCCC1CCC(=O)O1` (configuration not stated), the growth in the assay with DU-145 prostate is 104%; with K-562 leukemia it was 97.1%; with MALME-3M melanoma it was 98.2%; with MDA-MB-231 breast, 103%; in the assay on RXF 393 renal it was 123%; with SF-268 CNS, 97.1%. Also, the growth in the assay with SF-295 CNS was 105%; in the assay with SF-539 CNS it was 89.8%; in the assay on UACC-257 melanoma it was 107%; in the assay on M14 melanoma, 91.6%; in the assay with HCT-15 colon, 91.7%; in the assay with HT29 colon, 90.6%. Moreover, the growth was 95% with SNB-75 CNS; 98.3% in the assay on SNB-19 CNS; 101% in the assay with U251 CNS; 95.8% in the assay with PC-3 prostate; 98.5% in the assay on UACC-62 melanoma; 93.5% in the assay on LOX IMVI melanoma. For the same compound, the growth with SK-MEL-28 melanoma is 96.4%.

For `Cc1ccc(Nc2cc(Cl)c([N+](=O)[O-])cc2[N+](=O)[O-])cc1`, the growth in the assay with DU-145 prostate is 46.7%; in the assay with K-562 leukemia, 13.3%; in the assay on MALME-3M melanoma it was 70.4%; with MDA-MB-231 breast, 18.3%; with RXF 393 renal, -41.2% (active); with SF-268 CNS, 27.7%. Moreover, the growth in the assay with SF-295 CNS is 99.4%; with SF-539 CNS, 21.7%; in the assay with UACC-257 melanoma it was 73.6%; in the assay on M14 melanoma, 34.7%; in the assay with HCT-15 colon it was 16.8%; in the assay with HT29 colon it was 3.12% (active). Also, the growth was 96% in the assay with SNB-75 CNS; 85.8% with SNB-19 CNS; 25.8% in the assay on U251 CNS; 55.3% in the assay on PC-3 prostate; 48.7% in the assay with UACC-62 melanoma; 9.04% (active) with LOX IMVI melanoma. Besides, in the assay on SK-MEL-28 melanoma, the growth is 71.5%.

Regarding `C#Cc1cccc(Nc2nc3cc([N+](=O)[O-])ccc3nc2Nc2ccc(O)cc2)c1`, the growth with DU-145 prostate was 23.3%; with K-562 leukemia, -30% (active); in the assay with MALME-3M melanoma, 51.2%; with MDA-MB-231 breast, -48.2% (active); with RXF 393 renal, 54.8%; with SF-268 CNS, 27.3%. In addition, the growth in the assay on SF-295 CNS is 1.66% (active); in the assay on SF-539 CNS, 21.8%; in the assay on UACC-257 melanoma, 25.9%; in the assay with M14 melanoma, -52.5% (active); in the assay on HCT-15 colon, 0.208% (active); with HT29 colon, -80.7% (active). Also, the growth in the assay on SNB-75 CNS was 43.8%; with SNB-19 CNS it was 23.3%; in the assay on U251 CNS, 2.57% (active); with PC-3 prostate it was 2.88% (active); in the assay with UACC-62 melanoma, -15.9% (active); in the assay on LOX IMVI melanoma it was -87.5% (active). In addition, in the assay on SK-MEL-28 melanoma, the growth was 21.5%.
